Compounds with a hit are over-represented: about 3.6% of the library has one in this group of screens.
NadD inh – inhibitors of S. aureus NadD, primary screen, biochemical, colorimetric, uHTS. Nicotinate-nucleotide adenylyltransferase NadD (Staphylococcus aureus N315). purified NadD enzyme, colorimetric absorbance read-out. inhibition, % at 20 µM. actives 0.78% (n = 360,000); in the data active means inhibition above about 26%
Myeloid diff 2 – induction of myeloid progenitor differentiation, primary screen, cell-based, flow cytometry, MLPCN library; ER-HoxA9 myeloid progenitors, lysozyme-GFP differentiation; calls only at 10 µM; actives 1% (n = 360,000); AID 624256, 2012;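 active means normalized GFP-positive differentiation at or above the plate's own cutoff, the solvent-only control mean plus 3 SD; inconclusive means no clear call, values can overlap the other calls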;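 further: cells exposed to compound for four days before flow analysis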
CendR NRP1 mod – modulators of CendR peptide binding to NRP-1, primary screen, biochemical, fluorescence polarization, uHTS. AID 602438, 2012. inhibition, % at 25 µM. Neuropilin-1 (Homo sapiens), O14786. FAM-RPARPAR peptide binding to NRP-1. actives 0.85% (n = 360,000);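 active means inhibition or corrected inhibition above about 18%, plus a signal ratio from 0.5 to 1.5, limit read from the data, passing the limit was not always enough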
Target sequence (O14786 whole entry, looked up): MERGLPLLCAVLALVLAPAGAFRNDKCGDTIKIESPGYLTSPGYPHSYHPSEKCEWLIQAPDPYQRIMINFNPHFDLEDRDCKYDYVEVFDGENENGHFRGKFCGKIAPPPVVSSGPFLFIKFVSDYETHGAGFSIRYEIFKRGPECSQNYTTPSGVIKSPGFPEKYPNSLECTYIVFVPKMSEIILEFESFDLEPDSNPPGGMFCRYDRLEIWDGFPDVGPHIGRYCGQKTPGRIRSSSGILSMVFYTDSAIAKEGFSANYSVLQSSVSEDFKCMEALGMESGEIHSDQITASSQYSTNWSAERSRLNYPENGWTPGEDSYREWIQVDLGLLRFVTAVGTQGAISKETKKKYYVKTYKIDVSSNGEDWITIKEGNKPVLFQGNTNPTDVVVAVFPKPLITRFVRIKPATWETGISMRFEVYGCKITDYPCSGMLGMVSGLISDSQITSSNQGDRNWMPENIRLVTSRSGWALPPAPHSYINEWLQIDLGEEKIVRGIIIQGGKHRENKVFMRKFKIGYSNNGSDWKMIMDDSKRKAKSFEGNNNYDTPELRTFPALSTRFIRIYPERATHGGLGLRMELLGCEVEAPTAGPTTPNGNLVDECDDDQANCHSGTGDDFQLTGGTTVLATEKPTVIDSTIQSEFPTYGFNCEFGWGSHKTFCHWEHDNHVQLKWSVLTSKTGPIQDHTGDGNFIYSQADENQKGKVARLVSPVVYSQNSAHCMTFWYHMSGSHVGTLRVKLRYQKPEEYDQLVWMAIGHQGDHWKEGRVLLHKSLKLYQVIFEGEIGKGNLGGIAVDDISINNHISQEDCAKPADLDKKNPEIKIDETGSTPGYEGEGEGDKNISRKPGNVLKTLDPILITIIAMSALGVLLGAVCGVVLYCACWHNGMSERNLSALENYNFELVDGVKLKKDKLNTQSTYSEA
FAS-TE inh – FAS thioesterase domain inhibitors, primary screen, biochemical, fluorescence intensity, uHTS. Fatty acid synthase (Homo sapiens), P49327. recombinant FAS-TE, OMFH fluorogenic substrate, fluorescence endpoint. inhibition, % at 15 µM. actives 0.67% (n = 360,000);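 active means compounds whose normalised, plate-corrected inhibition of enzyme fluorescence in the single-dose primary screen is 50% or more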
CRFR2-BP antag – antagonists of CRF-BP/CRF-R2 complex, primary screen, cell-based, HEK293, calcium dye fluorescence, uHTS. CRF-induced calcium fluorescence. inhibition, % at 11.8 µM. actives 0.59% (n = 350,000);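 active means inhibition of the ligand-induced calcium signal above about 50% at the single tested concentration, limit read from the data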
NadD conf – inhibitors of S. aureus NadD, confirmation, biochemical, colorimetric, single concentration; purified S. aureus NadD, colorimetric enzyme assay; inhibition, % at 20 µM; shares compounds with NadD inh; actives 13% (n = 2,000); AID 624309, 2012; in the data active means inhibition mostly above about 42%, no sharp cut-off; inactive means mostly below about 42%
Each line names hits and unclear results; the compound was inactive in the other large screens (follow-up assays come after a bar, where shown).

Cn1ncc(Cl)c1C(=O)N1CCN(C23CC4CC(CC(C4)C2)C3)CC1	none
CCCCC(=O)Nc1nc(C)c(-c2csc(Nc3cc(Cl)ccc3OC)n2)s1	NadD inh 34 | NadD conf inactive
O=C(NCc1ccco1)c1cccc2c1C(=O)c1ccc(/C=C/c3ccccc3)cc1S2(=O)=O	NadD inh 48 | NadD conf 46
CC1(C(=O)Nc2ccc3c(c2)OCCO3)CCN1C(=O)CC1CCCC1 (stereo not given)	none (no result: CRFR2-BP antag)
Cc1ccc([N+](=O)[O-])cc1-c1ccc(/C=C(\C#N)c2[nH]nc(N)c2C#N)o1	NadD inh 28.4 | NadD conf inactive
c1ccc(COc2ncnc3c2ncn3CCCN2CCN(c3ccccn3)CC2)cc1	none
C[C@H](NC(=O)c1nc[nH]c1C(=O)N1CCN(C(=O)OC(C)(C)C)CC1)C(=O)OC(C)(C)C	none
O=C(Nc1ccc(S(=O)(=O)Nc2nccs2)cc1)c1cc(-c2ccccc2)nc2ccccc12	NadD inh 45.6 | NadD conf 50.0
C(#Cc1ccccc1)C[N+]1(CC#Cc2ccccc2)CCCC1	Myeloid diff 2 inconclusive
COc1ccc2nc(/C(C#N)=C\c3ccc(Oc4ccc([N+](=O)[O-])cn4)cc3)[nH]c2c1	NadD inh 35 | NadD conf inactive
CCOc1ccc2c(ccc(/C=C/c3cc(C)c4cccnc4c3O)[n+]2C)c1	NadD inh 55.1 | NadD conf 88.7
Cc1cc(C)cc(N(C(C)C(=O)N2CCCC2)S(C)(=O)=O)c1 (stereo not given)	none
CC(=O)N(C)c1cccc([N+](=O)[O-])c1	none
COc1ccc2[nH]c3c(c2c1)CCN1C(=O)C(CC(=O)NCCC2=CCCCC2)C[C@H](C(=O)N2CCCCC2)[C@@]31CCc1ccccc1 (stereo not given in full)	none
CCc1cc(C(=O)COc2ccccc2F)c(O)cc1O	none
CCC1NC(=O)c2cc3ccccc3cc2-n2c1nc1ccc(F)cc1c2=O (stereo not given)	none
NC(=O)C1(Nc2ccc(Br)cc2)CCCC1	none
NCCCCCc1nnc(SCc2ccc(Cl)c(Cl)c2)o1	none
CC12CCC(C/C1=N/NC(=O)Nc1ccccc1)C2(C)C (stereo not given)	none
Cc1ccccc1COc1ccc(/C(O)=C2/C(=O)C(=O)N(CCCn3ccnc3)C2c2ccco2)cc1 (stereo not given)	NadD inh 31, CRFR2-BP antag 54 | NadD conf 53
COc1ccc(-c2cc(C(=O)Nc3sc4c(c3C#N)CCCC4)c3ccccc3n2)cc1	NadD inh 36.1 | NadD conf inactive
N#CC1=C(S)N=C(N)C(c2nc(-c3ccccc3)cs2)C12CCCC2 (stereo not given)	NadD inh 52.1 | NadD conf 72.6
Cc1ccc(CNC(=O)c2ccc(Cl)c(S(=O)(=O)N3CCCCC3)c2)cc1	none
COC/C=C/C1=CC2=CC(=O)C(C)(OC(=O)c3cnc4ccccc4n3)C(=O)C2=CN1c1ccc(OC)cc1 (stereo not given)	NadD inh 33.3 | NadD conf inactive
O=C(NCCc1ccc(F)cc1)c1cccc2c1C(=O)c1ccc(N3CCC(Cc4ccccc4)CC3)cc1S2(=O)=O	NadD inh 28, Myeloid diff 2 active | NadD conf inactive
Cc1cc(C(=O)CSc2nc3ccc(Cl)cc3[nH]2)c(C)n1C	NadD inh 34 | NadD conf inactive
N#Cc1nc(COc2ccccc2)oc1N1CCCCCC1	none
COc1ccccc1C(=O)CC(=O)c1ccccc1	none
CCCc1c(C(=O)N/N=C/c2ccc(OCc3ccccc3)c(OC)c2)nnn1-c1nonc1N	NadD inh 35 | NadD conf inactive
O=C1NC[C@@H](CCCCN2C[C@H](Cc3ccc(O)cc3)N(CCC3CCCCC3)C(=O)C2=O)N(CCC2CCCCC2)C1=O	none (no result: CRFR2-BP antag)
Cc1ccc(NS(=O)(=O)c2cc([N+](=O)[O-])ccc2NNC(=S)Nc2cc(C)ccc2C)c(C)c1	NadD inh 47 | NadD conf inactive
COc1ccc(Br)cc1CNC(=O)CN1C(=O)C(c2ccccc2)Oc2cccnc21 (stereo not given)	NadD inh 59 | NadD conf 52
O=C(NCc1nc2ccccc2[nH]1)C1=C[C@H](c2csc3ccccc23)C[C@H](OCc2ccc(CO)cc2)O1	NadD inh 32.0 | NadD conf inactive
COc1ccc(C(C)(C)C)cc1NC(=O)c1c(C)noc1C	none
Cc1ccc(-c2csc(N3CCN(S(=O)(=O)c4ccc5c(c4)NC(=O)CO5)CC3)n2)cc1	NadD inh 38.7 | NadD conf inactive
C[C@H]1CCCCO[C@H](CN(C)Cc2ccccc2)[C@@H](C)CN([C@@H](C)CO)C(=O)c2cc(NC(=O)CCC(F)(F)F)ccc2O1	none
O=C(NCCCc1ccccc1)c1ccccc1	none
CCOC(=O)c1cc2c(=O)n3cccc(C)c3nc2n(Cc2ccco2)c1=NC(=O)c1ccccc1	NadD inh 32 | NadD conf inactive
C=CCN(CC=C)Cc1cc(=O)oc2cc(C)c(C)cc12	none (no result: CRFR2-BP antag)
O=C(COc1ccc(/C=N/NC(=O)c2ccc(O)cc2)cc1)Nc1cccc([N+](=O)[O-])c1	NadD inh 28.4 | NadD conf inactive
CCOC(=O)c1cc2c(=O)n3ccccc3nc2n(Cc2ccco2)c1=NC(=O)c1ccccc1OC	none
CCOc1ccc(N2C(=O)C3Sc4[nH]c(=O)sc4C(/C=C/c4ccccc4)C3C2=O)cc1 (stereo not given)	NadD inh 32.0 | NadD conf inactive
Cc1nc2ccc(C(=O)NC(C)(C)C)cn2c1N(C)C(=O)CCc1ccccc1	none (no result: CRFR2-BP antag)
Cc1cc(C)n(-c2cccc(Cl)c2C#N)n1	none
Nc1ccc(C(=O)N/N=C\C=C\c2ccc([N+](=O)[O-])cc2)cc1	none
CC1CCc2c(sc(NC(=O)Cn3nc(C(=O)O)c4ccccc4c3=O)c2C#N)C1 (stereo not given)	NadD inh 38.6 | NadD conf inactive
COc1ccc(OCc2cccc(C(=O)Nc3cc(C)on3)c2)cc1	none
O=C(Nc1ccc(C2=NCCN2)cc1)c1ccc(C(=O)Nc2ccc(C3=NCCN3)cc2)c(Cl)c1	NadD inh 30 | NadD conf inactive
COC(=O)c1cc(C(=O)OCC(=O)NC2CCS(=O)(=O)C2)cc([N+](=O)[O-])c1 (stereo not given)	none
Nc1nc(=S)[nH]c2c1C1(CCCCC1)Cc1ccccc1-2	NadD inh 35 | NadD conf inactive
CC1(C(=O)Nc2cccc3cccnc23)CCN1C(=O)Cc1ccc(Cl)cc1Cl (stereo not given)	none (no result: CRFR2-BP antag)
O=C(Nc1nnc(-c2cccs2)o1)c1cc(-c2ccccc2)nc2ccccc12	NadD inh 54.8 | NadD conf 50.8

Screening results as filed in PubChem BioAssay.
